This note sets out measurements from PMC4151992.

Test in all cases: cross-link between two proteins
Test [1] deals with Small ribosomal subunit protein eS1A (UniProt P33442).
Test [2] addresses Small ribosomal subunit protein eS4A (UniProt P0CX35).
Test [3] concerns the target Small ribosomal subunit protein eS6A (UniProt P0CX37).
In test [4] the target is Small ribosomal subunit protein eS7A (UniProt P26786).
Small ribosomal subunit protein eS7A, sequence (P26786 whole entry): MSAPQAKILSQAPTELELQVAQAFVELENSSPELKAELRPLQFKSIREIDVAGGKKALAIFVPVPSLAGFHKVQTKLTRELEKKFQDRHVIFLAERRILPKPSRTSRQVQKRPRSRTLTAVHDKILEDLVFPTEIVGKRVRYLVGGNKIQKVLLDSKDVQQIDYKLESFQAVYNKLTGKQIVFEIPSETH

Small ribosomal subunit protein eS4A, sequence (P0CX35 whole entry): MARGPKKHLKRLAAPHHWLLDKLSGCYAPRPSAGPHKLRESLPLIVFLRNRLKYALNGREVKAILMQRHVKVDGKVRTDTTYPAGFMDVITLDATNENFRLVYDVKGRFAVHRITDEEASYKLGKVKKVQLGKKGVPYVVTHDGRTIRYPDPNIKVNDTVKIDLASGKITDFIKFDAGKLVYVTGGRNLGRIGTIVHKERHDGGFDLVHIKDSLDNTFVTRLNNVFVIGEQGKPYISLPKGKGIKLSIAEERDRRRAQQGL
Small ribosomal subunit protein eS1A, sequence (P33442 whole entry): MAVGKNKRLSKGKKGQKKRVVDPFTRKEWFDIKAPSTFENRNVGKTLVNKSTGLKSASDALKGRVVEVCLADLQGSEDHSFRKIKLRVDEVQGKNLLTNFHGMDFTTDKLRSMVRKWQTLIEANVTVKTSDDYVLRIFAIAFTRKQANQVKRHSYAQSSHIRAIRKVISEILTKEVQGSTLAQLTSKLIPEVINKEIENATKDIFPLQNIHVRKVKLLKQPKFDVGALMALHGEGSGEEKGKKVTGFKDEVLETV
Small ribosomal subunit protein uS8A, P0C0W1, sequence (P0C0W1 whole entry): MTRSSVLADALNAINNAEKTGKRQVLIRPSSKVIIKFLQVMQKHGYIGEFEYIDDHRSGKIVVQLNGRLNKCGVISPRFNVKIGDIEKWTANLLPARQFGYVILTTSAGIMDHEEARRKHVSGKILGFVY
Small ribosomal subunit protein eS6A, sequence (P0CX37 whole entry): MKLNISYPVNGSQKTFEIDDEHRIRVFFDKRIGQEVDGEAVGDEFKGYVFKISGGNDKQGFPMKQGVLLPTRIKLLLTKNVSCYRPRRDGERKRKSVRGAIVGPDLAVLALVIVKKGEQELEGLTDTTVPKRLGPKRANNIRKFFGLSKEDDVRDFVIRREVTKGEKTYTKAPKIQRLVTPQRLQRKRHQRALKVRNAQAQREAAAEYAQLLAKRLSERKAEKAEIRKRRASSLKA

Turning to “Small ribosomal subunit protein uS11A, P06367”, the “listed as a hit” value in test [1] was “yes”.

Turning to “Small ribosomal subunit protein eS24A, P0CX31”, the “listed as a hit” value in test [2] is “yes”.

With “Small ribosomal subunit protein eS4A, P0CX35”, the “listed as a hit” value in test [3] is “yes”.

For “Small ribosomal subunit protein uS8A, P0C0W1”, the “listed as a hit” value in test [4] was “yes”.
